Measured values taken from PubChem BioAssay AID1159580 (chemical genetic matrix, 2015).
About 2,000 (36%) of roughly 5,500 compounds were called active. Inconclusive results (about 18%) are left out. No stated cut-off is given here; in the data, active means normalized growth mostly below about 0.91 (no sharp cut-off); inconclusive means no clear call, values can overlap the other calls; inactive means mostly above about 0.92. Some of the results follow.

Experiment: chemical genetic growth profiling, strain panel (AID 1159580);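 further: tested at 20 µM; growth read once vehicle control cultures reached saturation at 30 °C; 1 = growth at the plate median or of vehicle wells; lower values mean less growth of the strain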
Conditions: growth OD

Measured: normalized growth

CC(C)(Oc1ccc(Cl)cc1)C(=O)O
inactive: S. cerevisiae deletion strains, locus YJR075W, strain HOC1, active compounds read low 0.992 | S. cerevisiae deletion strains, locus YKL009W, strain mrt4, active compounds read low 0.983 | S. cerevisiae deletion strains, locus YKL068W, active compounds read low 0.967 | S. cerevisiae deletion strains, locus YKL085W, strain MDH1 (second series), active compounds read low 0.981 | S. cerevisiae deletion strains, locus YKL085W, strain MDH1, active compounds read low 0.981 | S. cerevisiae deletion strains, locus YKL160W, strain elf1, active compounds read low 1.02 | S. cerevisiae deletion strains, locus YKL190W, strain CNB1, active compounds read low 0.996 | S. cerevisiae deletion strains, locus YKR001C, strain vps1, active compounds read low 0.973 | S. cerevisiae deletion strains, locus YKR026C, strain gcn3, active compounds read low 1 | S. cerevisiae deletion strains, locus YKR091W, strain srl3, active compounds read low 0.999 | S. cerevisiae deletion strains, locus YLL001W, strain dnm1, active compounds read low 1 | S. cerevisiae deletion strains, locus YLL026W, active compounds read low 1.01 | S. cerevisiae deletion strains, locus YLL041C, strain sdh2, active compounds read low 0.996 | S. cerevisiae deletion strains, locus YLR027C, strain aat2, active compounds read low 1.01 | S. cerevisiae deletion strains, locus YLR039C, strain RIC1, active compounds read low 0.967 | S. cerevisiae deletion strains, locus YLR058C, strain SHM2, active compounds read low 0.994 | S. cerevisiae deletion strains, locus YLR102C, strain apc9, active compounds read low 0.987 | S. cerevisiae deletion strains, locus YLR221C, strain rsa3, active compounds read low 0.981 | S. cerevisiae deletion strains, locus YLR258W, strain gsy2, active compounds read low 1.03 | S. cerevisiae deletion strains, locus YLR262C, strain YPT6 (second series), active compounds read low 1 | S. cerevisiae deletion strains, locus YLR262C, strain YPT6, active compounds read low 0.948 | S. cerevisiae deletion strains, locus YLR268W, strain sec22, active compounds read low 0.927 | S. cerevisiae deletion strains, locus YLR320W, strain mms22, active compounds read low 0.98 | S. cerevisiae deletion strains, locus YLR330W, strain CHS5, active compounds read low 0.985 | S. cerevisiae deletion strains, locus YLR342W, strain FKS1 (second series), active compounds read low 1.06 | S. cerevisiae deletion strains, locus YLR342W, strain FKS1, active compounds read low 1.03 | S. cerevisiae deletion strains, locus YLR357W, strain rsc2, active compounds read low 1.03 | S. cerevisiae deletion strains, locus YLR370C, strain arc18, active compounds read low 1.02 | S. cerevisiae deletion strains, locus YLR371W, strain rom2, active compounds read low 0.98 | S. cerevisiae deletion strains, locus YLR384C, strain iki3, active compounds read low 0.991 | S. cerevisiae deletion strains, locus YLR418C, strain cdc73, active compounds read low 1 | S. cerevisiae deletion strains, locus YML016C, strain PPZ1, active compounds read low 0.995 | S. cerevisiae deletion strains, locus YML032C, strain rad52, active compounds read low 0.958 | S. cerevisiae deletion strains, locus YML120C, strain ndi1, active compounds read low 0.983 | S. cerevisiae deletion strains, locus YML124C, strain tub3, active compounds read low 0.99 | S. cerevisiae deletion strains, locus YMR058W, strain fet3, active compounds read low 1.01 | S. cerevisiae deletion strains, locus YMR078C, strain ctf18, active compounds read low 0.978 | S. cerevisiae deletion strains, locus YMR125W, strain sto1, active compounds read low 1.05 | S. cerevisiae deletion strains, locus YMR129W, active compounds read low 1.02 | S. cerevisiae deletion strains, locus YMR205C, strain PFK2, active compounds read low 0.991 | S. cerevisiae deletion strains, locus YMR223W, strain ubp8, active compounds read low 1.03 | S. cerevisiae deletion strains, locus YMR231W, strain pep5, active compounds read low 0.999 | S. cerevisiae deletion strains, locus YMR263W, strain SAP30, active compounds read low 0.985 | S. cerevisiae deletion strains, locus YMR307W, strain GAS1, active compounds read low 1.09 | S. cerevisiae deletion strains, locus YNL067W, strain RPL9B, active compounds read low 0.977 | S. cerevisiae deletion strains, locus YNL071W, strain lat1, active compounds read low 1.02 | S. cerevisiae deletion strains, locus YNL128W, strain TEP1, active compounds read low 0.996 | S. cerevisiae deletion strains, locus YNL153C, strain GIM3, active compounds read low 0.979 | S. cerevisiae deletion strains, locus YNL209W, strain ssb2, active compounds read low 1.02 | S. cerevisiae deletion strains, locus YNL233W, strain BNI4, active compounds read low 0.994 | S. cerevisiae deletion strains, locus YNL248C, strain rpa49, active compounds read low 1.05 | S. cerevisiae deletion strains, locus YNL250W, strain rad50, active compounds read low 0.985 | S. cerevisiae deletion strains, locus YNL271C, strain bni1, active compounds read low 0.983 | S. cerevisiae deletion strains, locus YNL298W, strain CLA4, active compounds read low 0.963 | S. cerevisiae deletion strains, locus YNL307C, strain MCK1, active compounds read low 0.976 | S. cerevisiae deletion strains, locus YNL322C, strain KRE1 (second series), active compounds read low 0.996 | S. cerevisiae deletion strains, locus YNL322C, strain KRE1, active compounds read low 0.995 | S. cerevisiae deletion strains, locus YNR049C, strain mso1, active compounds read low 1.01 | S. cerevisiae deletion strains, locus YNR052C, strain pop2, active compounds read low 0.98 | S. cerevisiae deletion strains, locus YOL006C, strain TOP1, active compounds read low 0.941 | S. cerevisiae deletion strains, locus YOL012C, strain htz1 0.835 | S. cerevisiae deletion strains, locus YOL147C, strain pex11, active compounds read low 0.987 | S. cerevisiae deletion strains, locus YOR001W, strain rrp6, active compounds read low 0.962 | S. cerevisiae deletion strains, locus YOR061W, strain CKA2, active compounds read low 0.995 | S. cerevisiae deletion strains, locus YOR069W, strain VPS5, active compounds read low 0.991 | S. cerevisiae deletion strains, locus YOR070C, strain gyp1, active compounds read low 1.01 | S. cerevisiae deletion strains, locus YOR080W, strain dia2, active compounds read low 1.01 | S. cerevisiae deletion strains, locus YOR083W, strain WHI5, active compounds read low 0.985 | S. cerevisiae deletion strains, locus YOR106W, strain vam3, active compounds read low 1.04 | S. cerevisiae deletion strains, locus YOR136W, strain idh2, active compounds read low 0.989 | S. cerevisiae deletion strains, locus YOR144C, strain elg1, active compounds read low 0.982 | S. cerevisiae deletion strains, locus YOR184W, strain ser1, active compounds read low 0.964 | S. cerevisiae deletion strains, locus YOR265W, strain rbl2, active compounds read low 1.01 | S. cerevisiae deletion strains, locus YOR270C, strain vph1, active compounds read low 1.09 | S. cerevisiae deletion strains, locus YOR290C, strain snf2, active compounds read low 1.03 | S. cerevisiae deletion strains, locus YOR316C, strain cot1, active compounds read low 0.962 | S. cerevisiae deletion strains, locus YPL051W, strain arl3, active compounds read low 1.04 | S. cerevisiae deletion strains, locus YPL055C, strain LGE1, active compounds read low 0.996 | S. cerevisiae deletion strains, locus YPL078C, strain atp4, active compounds read low 1.05 | S. cerevisiae deletion strains, locus YPL106C, strain sse1, active compounds read low 1.06 | S. cerevisiae deletion strains, locus YPL240C, strain hsp82, active compounds read low 1 | S. cerevisiae deletion strains, locus YPL241C, strain CIN2, active compounds read low 0.994 | S. cerevisiae deletion strains, locus YPR119W, strain clb2, active compounds read low 0.971 | S. cerevisiae deletion strains, locus YPR141C, strain kar3, active compounds read low 0.982 | S. cerevisiae deletion strains, locus YPR163C, strain tif3, active compounds read low 0.975 | S. cerevisiae deletion strains, locus YPR167C, strain met16, active compounds read low 0.966 | S. cerevisiae deletion strains, strain wtn01, active compounds read low 0.955 | S. cerevisiae strains, strain wild type, active compounds read low 0.995
